We go through 39 molecules from PubChem BioAssay (NCI).

About 83,000 compounds went through this panel and 20% of them were active in at least one assay; those are over-represented in the sample as a whole.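 Single-dose data. Exposure time 48 hours. Values below 10 considered active.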 Activity calls are given as the source filed them.

The first assay has as its system BT-549 breast. The experiment in a line: NCI-60 one-dose screen, 48 h (100 = growth as untreated, 0 = no growth, -100 = all killed). The settings on record: 10 µM unless noted.
In the case of `CCOC(=O)C1=C(C)Nc2nc3ccccc3n2C1c1ccccc1` (centres undefined), the growth is 101% (inactive).
Same read-out and setting: the same measure for `Oc1ccc(CSc2nnc(-c3ccc(Br)cc3)o2)c2cccnc12`: 43% (inactive); for `CNC(=O)c1cc(N2CCc3cc(NC(=O)Nc4ccc(Cl)c(Cl)c4)ccc32)ccn1`: 77% (inactive); for `COc1cc2cc(Oc3ccc(NC(=O)Nc4cc(C(F)(F)F)cc(C(F)(F)F)c4)cc3)c(C)nc2cc1OCCN(C)C`: 114% (inactive).
Take `Cc1cc(O)c(=O)cc2c1C[C@H]1CC(C)(C)/C=C/C[C@]3(C)Oc4cc(=O)c(O)cc(C)c4C[C@H]3C[C@H](O)[C@@]1(C)O2`: the growth is 1.87% (active).
Regarding `COc1ccc(-c2nnc(SCc3ccc(O)c4ncccc34)n2-c2ccccc2)cc1`, the growth is 19.7% (inactive).
Still for that read-out and setting: as for `O=C(CCCCCCN1CC(=O)N2[C@@H](c3ccc(Cl)c(F)c3)c3[nH]c4ccccc4c3C[C@H]2C1=O)NO`, the figure is 108% (inactive); as for `Oc1ccc(CSc2nnc(-c3ccccc3)n2-c2ccccc2)c2cccnc12`, 25.2% (inactive).
On the same count and under the same terms, as for `Cc1ccc(NC(=O)c2ccc(CN3CCN(C)CC3)c(C(F)(F)F)c2)cc1Oc1ccc(-c2[nH]nc3ncnc(N)c23)cc1`, the figure is 105% (inactive); as for `CC(c1ccccc1)N1C(=O)/C(=C/c2csc(C#N)n2)SC1=S` (centres undefined), 90.5% (inactive).
Same read-out and setting: as for `O=C(COc1ccc(C2SCC(=O)N2c2ccc(F)cc2)cc1)c1ccccc1` (centres undefined), the figure is 93.4% (inactive); as for `COc1ccc(-c2nnc(SCc3ccc(O)c4ncccc34)o2)cc1`, 35.7% (inactive).
Take `O=c1[nH]c(CNc2ccc(NCc3c(-c4ccccc4)no[n+]3[O-])cc2)nc2c1cnn2-c1ccccc1`: the growth is 62.1% (inactive).
`COc1ccc(N)cc1C(=O)Nc1cccc(-c2cc(=O)c3c(OC)c(OC)c(OC)cc3o2)c1`: the growth is 51.2% (inactive).
Same read-out and setting: as for `CCCC(=O)NC(c1cccnc1)c1cc(C(C)=O)c2cccnc2c1O` (centres undefined), the figure is 32.2% (inactive).

The subject of a further assay is MDA-MB-435 melanoma. The assay is described as above. The note with it: 10 µM unless noted.
Take `ClC(Cl)c1nc(-c2cccs2)n2nc(-c3ccccc3)cc2n1`: the growth was -9.17% (active).
As for `O=C(COc1ccc(C2SCC(=O)N2c2ccccc2)cc1)c1ccccc1` (centres undefined), the growth is 103% (inactive).
With `c1ccc(-c2n(Cc3ccc4ccccc4c3)c3c4ccccc4c4ccccc4c3[n+]2Cc2ccc3ccccc3c2)cc1`, the growth is -85.4% (active).
With `O=C1[C@@H]2Cc3c([nH]c4ccccc34)[C@H](c3c(Cl)cccc3Cl)N2C(=O)CN1C1CCN(Cc2c(F)cccc2F)CC1`, the growth was 85.1% (inactive).
Still for that read-out and setting: as for `NCCN1CCN(c2nc(-c3ccccc3)nc3nc(-c4ccccc4)oc23)CC1`, the figure is -77.6% (active).
As for `C/C(=C(/C)C1CC1CCN(C(=O)c1ccccn1)S(=O)(=O)c1ccc(C)cc1)C1CCCCC1` (centres undefined), the growth was 98.2% (inactive).
Same read-out and setting: as for `Cc1nn(-c2ccccc2)cc1/C=N/Nc1nc(Nc2ccccc2)nc(Nc2ccc(S(N)(=O)=O)cc2)n1`, the figure is -31.8% (active); as for `Brc1cccc(/C=N/Nc2nc(N/N=C/c3cccc(Br)c3)nc(N3CCOCC3)n2)c1`, 33.4% (inactive); as for `COc1cc(/C=C2\SC(=O)NC2=O)ccc1OCC(=O)Nc1ccc(C(=O)/C=C/c2cc3ccccc3nc2Cl)cc1`, 83.6% (inactive).
Still for that read-out and setting: the same measure for `O=c1oc2ccc(-c3ccc(F)cc3F)cc2c(=O)n1-c1ccc(F)c(F)c1`: 3.43% (active); for `CC[C@@](C)(NC(=O)C(C)(C)NC(=O)[C@@H](NC(=O)[C@@H]1CCCN1C(=O)C(C)(C)NC(=O)[C@H](CC(C)C)NC(=O)CNC(=O)C(C)(C)NC(=O)[C@@H](NC(=O)C(C)(C)NC(=O)[C@H](CCC(N)=O)NC(=O)[C@H](C)NC(=O)C(C)(C)NC(=O)[C@H](C)NC(=O)C(C)(C)NC(=O)[C@@H]1CCCN1C(=O)C(C)(C)NC(C)=O)C(C)C)C(C)C)C(=O)N[C@@H](CCC(N)=O)C(=O)N[C@@H](CCC(N)=O)C(=O)N[C@H](CO)Cc1ccccc1`: 4.98% [4.25 µM] (active).
Still for that read-out and setting: the same measure for `O=C(/C=C/c1cn(-c2ccccc2)nc1-c1ccc(Cl)cc1)c1cc2ccccc2oc1=O`: 57.6% (inactive); for `CCN1C(=O)N(CC)C2SC(N/N=C/c3ccc(OC)cc3)=NC21` (centres undefined): 0.665% (active); for `O=C(O)c1ccc(-n2cc(CNc3ccc(F)cc3)c(-c3ccc(C(F)(F)F)cc3)n2)cc1`: 80.9% (inactive).
Consider `COc1cc(/C=C/C(=O)c2ccc(NC(=O)COc3cccc4cccnc34)cc2)cc(OC)c1OC`, for which the growth was 88.3% (inactive).
Regarding `COc1cc(CNC(=O)Cc2ccccc2[N+](=O)[O-])ccc1OCC(=O)NO`, the growth was 106% (inactive).
Consider `Oc1ccc(CSc2nnc(-c3cnccn3)o2)c2cccnc12`, for which the growth was 13.1% (inactive).
Still for that read-out and setting: the same measure for `O=C(NCCCNc1cc(-c2cn(-c3ccccc3)nc2-c2cccc(O)c2)ccn1)Nc1ccc(F)cc1`: -39.5% (active); for `COc1ccc(-c2nn(-c3ccccc3)cc2/C=C/C(=O)c2ccc(NC(=O)CCCCCCC(=O)NO)cc2)cc1`: 104% (inactive).
Consider `O=C1[C@H]2Cc3c([nH]c4ccccc34)[C@@H](c3c(Cl)cccc3Cl)N2C(=O)CN1C1CCN(Cc2ccccc2)CC1`, for which the growth was 0.213% (active).
Still for that read-out and setting: as for `COc1cccc(/C=C/C(=O)c2ccc(NC(=O)COc3cccc4cccnc34)cc2)c1`, the figure is 100% (inactive); as for `CCCC(=O)NC(c1cccnc1)c1cc(Cl)c2cccnc2c1O` (centres undefined), 38.1% (inactive).
On the same count and under the same terms, as for `C/C(=N/Nc1nc(N/N=C(/C)c2ccc([N+](=O)[O-])cc2)nc(N2CCOCC2)n1)c1ccc([N+](=O)[O-])cc1`, the figure is 85% (inactive); as for `Oc1ccc(CSc2nnc(-c3cnccn3)n2-c2ccccc2)c2cccnc12`, 23.4% (inactive).
Consider `CCOC(=O)C1=C(C)Nc2nc3ccccc3n2C1c1ccccc1` (centres undefined), for which the growth is 96.6% (inactive).
On the same count and under the same terms, the same measure for `Oc1ccc(CSc2nnc(-c3ccc(Br)cc3)o2)c2cccnc12`: 29.3% (inactive); for `CNC(=O)c1cc(N2CCc3cc(NC(=O)Nc4ccc(Cl)c(Cl)c4)ccc32)ccn1`: 84.2% (inactive); for `COc1cc2cc(Oc3ccc(NC(=O)Nc4cc(C(F)(F)F)cc(C(F)(F)F)c4)cc3)c(C)nc2cc1OCCN(C)C`: 106% (inactive).
Still for that read-out and setting: as for `Cc1cc(O)c(=O)cc2c1C[C@H]1CC(C)(C)/C=C/C[C@]3(C)Oc4cc(=O)c(O)cc(C)c4C[C@H]3C[C@H](O)[C@@]1(C)O2`, the figure is 15.7% (inactive); as for `COc1ccc(-c2nnc(SCc3ccc(O)c4ncccc34)n2-c2ccccc2)cc1`, 14.3% (inactive).
With `O=C(CCCCCCN1CC(=O)N2[C@@H](c3ccc(Cl)c(F)c3)c3[nH]c4ccccc4c3C[C@H]2C1=O)NO`, the growth is 82.8% (inactive).
The same measure, in the same setting: as for `Oc1ccc(CSc2nnc(-c3ccccc3)n2-c2ccccc2)c2cccnc12`, the figure is 13.9% (inactive); as for `Cc1ccc(NC(=O)c2ccc(CN3CCN(C)CC3)c(C(F)(F)F)c2)cc1Oc1ccc(-c2[nH]nc3ncnc(N)c23)cc1`, 71.5% (inactive).
On the same count and under the same terms, as for `CC(c1ccccc1)N1C(=O)/C(=C/c2csc(C#N)n2)SC1=S` (centres undefined), the figure is 94.4% (inactive); as for `O=C(COc1ccc(C2SCC(=O)N2c2ccc(F)cc2)cc1)c1ccccc1` (centres undefined), 103% (inactive); as for `COc1ccc(-c2nnc(SCc3ccc(O)c4ncccc34)o2)cc1`, 24% (inactive).
Same read-out and setting: as for `O=c1[nH]c(CNc2ccc(NCc3c(-c4ccccc4)no[n+]3[O-])cc2)nc2c1cnn2-c1ccccc1`, the figure is 77.8% (inactive).
With `COc1ccc(N)cc1C(=O)Nc1cccc(-c2cc(=O)c3c(OC)c(OC)c(OC)cc3o2)c1`, the growth was 77.4% (inactive).
The same measure, in the same setting: as for `CCCC(=O)NC(c1cccnc1)c1cc(C(C)=O)c2cccnc2c1O` (centres undefined), the figure is 34.5% (inactive).
